Compound activity from PubChem.
Shown are actives, neighbours in structure and some others; about 2.1% of the full set was active somewhere.
GalR3 antag = GalR3 antagonists in HEK293 cells, primary screen, cell-based, fluorescence readout; actives 0.44% (n = 360,000); HEK293 GalR3-CNG cAMP membrane potential fluorescence; galR3 body fused to GalR1 C-terminus; inhibition, % at 3 µM; Galanin receptor type 3 (Homo sapiens), O60755;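 active = inhibition above the screen-wide average plus 3 SD, cut at about 13% in these data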;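 note: forskolin and galanin both at EC90 stimulate the cells; cAMP rise reported by CNG channel membrane potential dye signal; 0% = forskolin plus galanin with DMSO and 100% = forskolin alone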
Target sequence (O60755 1-299 limits assumed): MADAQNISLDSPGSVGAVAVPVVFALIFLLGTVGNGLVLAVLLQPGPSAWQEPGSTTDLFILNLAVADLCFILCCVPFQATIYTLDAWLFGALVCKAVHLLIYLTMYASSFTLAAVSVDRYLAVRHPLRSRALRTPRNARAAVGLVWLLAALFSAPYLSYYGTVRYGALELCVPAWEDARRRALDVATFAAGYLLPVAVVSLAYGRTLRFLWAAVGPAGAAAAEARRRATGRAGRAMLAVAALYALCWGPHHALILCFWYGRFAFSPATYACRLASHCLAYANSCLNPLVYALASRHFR
aDG glyco up = activators of alpha-DG glycosylation, primary screen, uHTS, Pro5-aDG cells, AlphaScreen; activation, % at 10 µM; actives 0.22% (n = 360,000); alpha-DG glycosylation AlphaScreen (IIH6); 0% Pro5, 100% B10-LARGE cell signal; AID 624168, 2012;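 active = activation of at least 8% versus controls, or a plate z-score of at least 8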;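 note: Pro5 are CHO cells carrying HIG-tagged alpha-DG that lacks glycosylation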
COUP-TFII inh = NR2F2 transcriptional activity inhibitors, primary screen, cell-based, luciferase reporter, HEK293T, luminescence. COUP transcription factor 2 (Homo sapiens), P24468. HEK293T NGFI-A luciferase reporter. inhibition, % at 8.6 µM. actives 0.7% (n = 370,000);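 active = inhibition above a per-plate cutoff, mean inhibition of test wells between control levels plus 3 SD, cut at about 38% in these data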;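 note: cells cotransfected with COUP-TFII expression vector driving the NGFI-A reporter; 0% = median of COUP-TF2 test wells and 100% = reporter-only cells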
Target sequence (P24468 whole entry, looked up): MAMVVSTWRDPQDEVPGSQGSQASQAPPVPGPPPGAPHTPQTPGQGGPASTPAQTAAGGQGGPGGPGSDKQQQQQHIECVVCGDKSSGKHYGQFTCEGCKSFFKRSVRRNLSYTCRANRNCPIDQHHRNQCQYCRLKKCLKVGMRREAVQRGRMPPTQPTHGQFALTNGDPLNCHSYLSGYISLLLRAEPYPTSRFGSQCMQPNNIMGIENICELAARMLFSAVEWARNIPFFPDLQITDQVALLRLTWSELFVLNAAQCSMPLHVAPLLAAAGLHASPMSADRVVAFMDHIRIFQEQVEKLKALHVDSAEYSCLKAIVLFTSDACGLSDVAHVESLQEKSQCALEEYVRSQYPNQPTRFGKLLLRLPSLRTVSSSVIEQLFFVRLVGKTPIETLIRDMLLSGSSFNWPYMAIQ
Gli-Sufu antag = Gli-Sufu pathway antagonists, primary screen, luciferase luminescence, Sufu-KO-LIGHT cells, uHTS; Sufu-KO-LIGHT fibroblasts, Gli luciferase reporter luminescence; inhibition, % at 5 µM; actives 0.74% (n = 340,000); AID 588413, 2011;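 active = inhibition above about 55%, limit read from the data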;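 note: 0% = DMSO-treated cells and 100% = wells with medium but no cells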
HIV Env fusion = inhibitors of HIV-1 Env-driven cell-cell fusion, primary screen, HeLa-JRFL effector, CEM21 target cells, luciferase. inhibition, % at 12.3 µM. actives 1.1% (n = 360,000). AID 651610, 2012;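 active = mean replicate inhibition score of at least 50 and every replicate individually at or above 50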;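 note: 0% = plate neutral controls and 100% = maraviroc near 300 nM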
An asterisk follows results filed as active; · = not tested or not shown; ! = not confirmed by another sample; [ ] = another dose, or the depositor's remark.

SMILES | GalR3 antag | aDG glyco up | COUP-TFII inh | Gli-Sufu antag | HIV Env fusion
Cc1ccc(S(=O)(=O)N(C)C[C@H]2OCCCC[C@@H](C)Oc3ccc(NS(=O)(=O)c4cccs4)cc3C(=O)N([C@@H](C)CO)C[C@H]2C)cc1 | · | · | · | · | 10.2[16.7 µM]
C[C@]1(C(=O)NCc2cc(F)cc(C(F)(F)F)c2)C=C[C@@H](Cc2ccccc2)N1C(=O)c1ccccc1 | -0.8 | -0.1 | -19.0 | 10.8 | 56.2*
O=C(CCc1nc(-c2ccccc2F)no1)Nc1cccnc1 | -2.0 | -0.2 | -15.9 | -0.8 | 58.9*
CC(C)Oc1cc(F)ccc1-c1cc(C(=O)Nc2ccccc2)[nH]n1 | -4.9 | 0.5 | -20.6 | · | ·
Cc1ccc(S(=O)(=O)N(C)C[C@@H]2Oc3cc(C#CC4CCCC4)ccc3S(=O)(=O)N([C@H](C)CO)C[C@H]2C)cc1 | · | · | · | · | 58.4*[16.7 µM]
O=C(c1ccc(Cl)s1)N1CCN(c2nc3ccccc3s2)CC1 | -2.2 | 0.1 | 16.2 | 19.4 | 77.1*
O=C(C[C@@H]1C=C[C@H](NC(=O)C2CCC2)[C@@H](CO)O1)NCc1ccccc1Cl | · | · | · | · | -7.3[16.7 µM]
COc1cc2c(cc1OC)C(=O)N1[C@H]3c4cc(Cl)ccc4OC[C@@H]3[C@H](c3ccccc3)[C@]1(C)C(=O)N2 | -5.8 | 0.3 | 3.6 | 9.8 | 99.1*
COc1ccccc1CN1C(=O)CN(C2CCCCCC2)C(=O)C1c1ccc(F)cc1 (stereo not given) | -3.0 | 0.2 | -7.4 | 5.9 | 81.7*
CCC(=O)N[C@H]1CC[C@H](CC(=O)OC)O[C@@H]1CO | · | · | · | · | 29.9[16.7 µM]
COc1ccccc1CNC(=O)C[C@@H]1C[C@H]2c3cc(NS(=O)(=O)c4ccc(F)cc4)ccc3O[C@H]2[C@H](CO)O1 | · | · | · | · | 3.3[16.7 µM]
COc1ccc(C(=O)c2c(C(F)(F)F)oc3c2C(=O)c2ccccc2C3=O)cc1OC | -3.0 | 5.7* | 43.1* | 21.6 | ·
c1ccc(Nc2ncnc3sccc23)cc1 | -7.5 | 0.1 | -3.5 | -14.5 | -17.8
C[C@]1(C(=O)NC2CC2)c2ccccc2C(=O)N(Cc2cc(C(F)(F)F)cc(C(F)(F)F)c2)[C@H]1c1ccc(CO)cc1 | · | · | · | · | -17.1[16.7 µM]
COc1ccc(S(=O)(=O)Nc2ccc3c(c2)[C@@H]2C[C@@H](CC(=O)NCC4CC4)O[C@H](CO)[C@@H]2O3)cc1 | · | · | · | · | 6.2[16.7 µM]
COc1ccc(C)cc1NC(=O)CSc1nnc(CC(=O)Nc2cccc(C(F)(F)F)c2)n1C | -3.9 | 0.3 | 8.7 | -3.8 | 79.9*
O=C1NCCN(Cc2cccc(Oc3ccccc3)c2)C1CC(=O)N1CCCCC1 (stereo not given) | 1.6 | -0.1 | -11.3 | 0.1 | 71.7*
CN(C)c1nc(NCc2ccccc2)nc(SCC(=O)Nc2ccc(Cl)c(Cl)c2)n1 | -7.4 | 0.5 | 3.8 | 11.3 | 57.1*
CCOC(=O)c1c(NC(=O)COC(=O)c2cc(OC)c(OC)cc2[N+](=O)[O-])sc(C)c1CC | -1.5 | -0.1 | -4.5 | 3.0 | 9.7
COC(=O)Nc1ccc(S(=O)(=O)N2CCCc3cccc(O)c32)cc1 | -3.8 | 1.4 | -6.5 | 3.7 | -55.5
CNC[C@@H]1OCCCC[C@@H](C)Oc2ccc(NS(=O)(=O)c3ccccc3)cc2C(=O)N([C@@H](C)CO)C[C@H]1C | · | · | · | · | 1.2[16.7 µM]
COc1ccc(S(=O)(=O)N(C)C[C@@H]2Oc3ccc(NC(=O)CCN4CCOCC4)cc3CC(=O)N([C@@H](C)CO)C[C@H]2C)cc1 | · | · | · | · | 2.2[16.7 µM]
O=C(Cc1ccccn1)NCC[C@@H]1CC[C@@H](NC(=O)Nc2ccc(F)cc2)[C@H](CO)O1 | · | · | · | · | -20.6[16.7 µM]
CCCNC(=O)N1CC2(CN(S(=O)(=O)c3ccccc3)C2)c2c(n(C)c3cc(OC)ccc23)[C@@H]1CO | · | · | · | · | -21.9[16.7 µM]
COc1ccc(NC(=O)Nc2ccc3c(c2)C(=O)N([C@H](C)CO)C[C@@H](C)[C@H](CN(C)C(=O)CCCN(C)C)OCCCC[C@@H](C)O3)cc1 | · | · | · | · | -24.6[16.7 µM]
SMILES | GalR3 antag | aDG glyco up | COUP-TFII inh | Gli-Sufu antag | HIV Env fusion
CN(Cc1cnc2nc(N)nc(N)c2n1)c1ccc(C(=O)N[C@@H](CCC(=O)O)C(=O)O)cc1 | -1.7 | 0.0 | 26.1 | 56.8*! | 61.7*!
Cc1noc(C)c1S(=O)(=O)N(C)C[C@@H]1OCCCC[C@@H](C)Oc2ccc(NS(C)(=O)=O)cc2C(=O)N([C@H](C)CO)C[C@@H]1C | · | · | · | · | 21.3[16.7 µM]
Cn1c(C(=O)N2CCN(c3nc4ccccc4s3)CC2)cc2sccc21 | -5.1 | 0.3 | 4.1 | 9.8 | 70.9*
CCOC(=O)N1CCN(C(=S)NC)CC1 | -2.6 | -0.1 | 3.7 | 2.6 | -71.4
CCCCCCCCCCCCCCCCn1cc[n+](CC(C)=O)c1 | · | 0.2 | · | 73.3* | ·
CC12CC3CC(C)(C1)CC(C(=O)NCc1ccncc1)(C3)C2 | -10.7 | 0.0 | 2.7 | 1.4 | 100.8*
COc1ccc(S(=O)(=O)Nc2ccc3c(c2)CC(=O)N([C@@H](C)CO)C[C@H](C)[C@H](CN(C)S(=O)(=O)c2ccc(F)cc2)O3)cc1 | · | · | · | · | 65.6*[16.7 µM]
O=C(CN1CCOCC1)NCC[C@@H]1CC[C@H](NC(=O)Nc2ccc(Cl)cc2)[C@@H](CO)O1 | · | · | · | · | -22.7[16.7 µM]
C[C@H]1CN([C@@H](C)CO)C(=O)c2cccc(NC(=O)Nc3ccc(F)cc3)c2O[C@@H]1CN(C)CC1CC1 | · | · | · | · | -0.8[16.7 µM]
COCCCNc1ccn2nc(-c3ccccc3)cc2n1 | -3.6 | 0.0 | -29.4 | · | 62.9*
CNC[C@@H]1Oc2ccc(NS(C)(=O)=O)cc2C(=O)N([C@H](C)CO)C[C@H]1C | · | · | · | · | -6.0[16.7 µM]
C[C@@H]1CN([C@@H](C)CO)C(=O)c2cccc(NS(=O)(=O)c3ccc(Cl)cc3)c2O[C@@H]1CN(C)C(=O)Nc1ccc2c(c1)OCO2 | · | · | · | · | -50.5[16.7 µM]
COc1ccc(CN(C)C[C@H]2OCCCC[C@@H](C)Oc3ccc(NC(=O)Nc4cccc5ccccc45)cc3C(=O)N([C@@H](C)CO)C[C@@H]2C)cc1 | · | · | · | · | -62.9[16.7 µM]
CN(C)c1ccc2c(c1)[C@@H]1C[C@H](CC(=O)O)O[C@H](CO)[C@@H]1O2 | · | · | · | · | -14.6[16.7 µM]
CCN(CC)C(=O)c1ncn2c1C(=O)N[C@@H](C)C2 | -4.8 | · | 1.5 | · | 45.2
C[C@H](CO)N1C[C@H](C)[C@H](CN(C)S(=O)(=O)c2ccc(C#N)cc2)Oc2ncc(/C=C/c3ccccc3)cc2C1=O | · | · | · | · | 74.3*[16.7 µM]
O=C(CCN1N=C(c2ccccc2)CCC1=O)NC1CCCCC1 | 2.1 | 0.1 | -14.8 | · | 17.6
CCOc1cccc(/C=N/Nc2ccc(S(=O)(=O)N(CC)CC)cn2)c1O | -5.3 | 1.6 | -6.7 | 89.5* | 48.2
COc1ccc(S(=O)(=O)Nc2ccc3c(c2)CC(=O)N([C@@H](C)CO)C[C@H](C)[C@H](CN(C)S(=O)(=O)c2cccs2)O3)cc1 | · | · | · | · | 80.0*[16.7 µM]
